Experimental data: the supplement of paper PMC10849652
About 7,900 targets were measured; listed, in parts, are those with a hit and a random draw of the rest. About 0.6% of all pairs of compound and target were hits.

Columns and labels:
Experiment in all cases: log2 fold change, soluble protein after heating vs DMSO (PISA); higher = thermal stabilisation; K562 cells, 10 uM, 30 min; active = over 0.2 and 3.5 SD of the protein, either way, in both replicates (recomputed)
[1] = compound: Cc1ccc(NC(=O)c2ccc(CN3CC[C@H](N(C)C)C3)c(C(F)(F)F)c2)cc1Nc1nccc(-c2cncnc2)n1 [bafetinib]
Outline: (§1)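 For each measurement, 10 μM compound was applied for 30 min to K562 cells at 2×10^6 cells/mL. Aliquots were heated for 3 min across 48°C-58°C, pooled, and extracted in PBS with 0.5% NP-40 at 4°C; the supernatant after 21,000xg for 90 min was soluble protein. This was quantified by TMTpro 16plex LC-MS/MS with channel sums equalised, and thermal stability was reported relative to control samples from duplicates, on a log2 fold-change scale.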

[2] = compound: Cc1cccc(CC(=O)N2CCc3c2ccc(-c2cn(C)c4ncnc(N)c24)c3F)n1
Outline: as §1

[3] = compound: Cc1cn(-c2cc(NC(=O)c3ccc(C)c(Nc4nccc(-c5cccnc5)n4)c3)cc(C(F)(F)F)c2)cn1 [nilotinib]
Outline: as §1

[4] = compound: Cc1nc(Nc2n[nH]c3c2CN(C(=O)N[C@H](CN(C)C)c2ccccc2)C3(C)C)c2sccc2n1
Outline: as §1

[5] = compound: Cc1nc(Nc2ncc(C(=O)Nc3c(C)cccc3Cl)s2)cc(N2CCN(CCO)CC2)n1 [dasatinib]
Outline: as §1

[6] = compound: Cc1ncc(-c2ccnc(Nc3ccc(S(C)(=O)=O)cc3)n2)n1C(C)C
Outline: as §1

[7] = compound: Cn1cc(-c2ccc3c(c2)CCN3C(=O)Cc2cccc(C(F)(F)F)c2)c2c(N)ncnc21
Outline: as §1

[8] = compound: Cn1cc(-c2ccc3nnc(C(F)(F)c4ccc5ncccc5c4)n3n2)cn1
Outline: as §1

[9] = compound: Cn1cncc1[C@@](N)(c1ccc(Cl)cc1)c1ccc2c(c1)c(-c1cccc(Cl)c1)cc(=O)n2C [tipifarnib]
Outline: as §1

[10] = compound: FC(F)(F)c1ccc(/C=C/c2nc(COc3ccc(CCCCn4ccnn4)cc3)co2)cc1 [mubritinib]
Outline: as §1

Measured: log2 fold change

TERF2IP (UniProt Q9NYB0)
inactive: [1] -0.051 | [2] -0.008 | [3] -0.006 | [4] -0.163 | [5] -0.028 | [6] -0.128 | [7] -0.078 | [8] -0.033 | [9] 0.074 | [10] -0.014

SNRPB2 (UniProt P08579)
Sequence of UniProt P08579 (P08579 whole entry, looked up): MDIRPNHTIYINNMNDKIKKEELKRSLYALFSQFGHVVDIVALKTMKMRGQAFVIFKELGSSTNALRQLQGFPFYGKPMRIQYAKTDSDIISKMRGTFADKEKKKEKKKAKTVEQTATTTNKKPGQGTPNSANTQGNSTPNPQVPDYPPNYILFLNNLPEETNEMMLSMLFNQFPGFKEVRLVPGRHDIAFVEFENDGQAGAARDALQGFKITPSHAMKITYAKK
inactive: [1] -0.034 | [2] -0.081 | [3] 0.04 | [4] 0.048 | [5] 0.075 | [6] 0.135 | [7] -0.116 | [8] -0.025 | [9] 0.084 | [10] 0.045

STX7 (UniProt O15400)
Sequence of UniProt O15400 (O15400 whole entry, looked up): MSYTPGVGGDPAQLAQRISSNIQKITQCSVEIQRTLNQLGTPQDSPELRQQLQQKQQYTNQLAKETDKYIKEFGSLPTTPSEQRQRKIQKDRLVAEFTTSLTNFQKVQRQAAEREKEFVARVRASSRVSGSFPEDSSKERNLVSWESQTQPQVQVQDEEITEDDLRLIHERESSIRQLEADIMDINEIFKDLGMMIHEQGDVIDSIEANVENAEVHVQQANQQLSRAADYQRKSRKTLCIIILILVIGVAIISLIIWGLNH
inactive: [1] -0.06 | [2] -0.135 | [3] 0.009 | [4] 0.013 | [5] 0.03 | [6] -0.017 | [7] -0.007 | [8] 0.029 | [9] 0.025 | [10] 0.007

SYF2 (UniProt O95926)
Sequence of UniProt O95926 (O95926 whole entry, looked up): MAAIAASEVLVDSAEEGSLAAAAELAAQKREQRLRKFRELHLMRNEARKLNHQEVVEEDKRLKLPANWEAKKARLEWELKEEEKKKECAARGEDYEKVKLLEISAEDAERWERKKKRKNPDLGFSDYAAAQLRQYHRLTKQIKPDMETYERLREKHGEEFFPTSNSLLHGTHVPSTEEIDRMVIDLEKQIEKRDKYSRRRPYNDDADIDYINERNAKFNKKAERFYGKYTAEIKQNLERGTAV
inactive: [1] -0.198 | [2] 0.021 | [3] -0.017 | [4] 0.25 | [5] 0.119 | [6] 0.308 | [7] -0.193 | [8] -0.021 | [9] 0.027 | [10] -0.002

SNX1 (UniProt Q13596)
active: [6] -0.45
inactive: [1] -0.149 | [2] 0.146 | [3] -0.133 | [4] 0 | [5] -0.191 | [7] 0.07 | [8] -0.028 | [9] -0.002 | [10] 0.057

TM9SF4 (UniProt Q92544)
active: [2] 0.252
inactive: [1] 0.034 | [3] 0.005 | [4] 0.012 | [5] 0.127 | [6] 0.037 | [7] -0.021 | [8] 0.004 | [9] -0.061 | [10] 0.007

SRP68 (UniProt Q9UHB9)
inactive: [1] 0.043 | [2] 0.054 | [3] -0.118 | [4] -0.063 | [5] -0.098 | [6] 0.055 | [7] -0.026 | [8] -0.08 | [9] -0.119 | [10] 0.012

TFR2 (UniProt Q9UP52)
Sequence of UniProt Q9UP52 (Q9UP52 whole entry, looked up): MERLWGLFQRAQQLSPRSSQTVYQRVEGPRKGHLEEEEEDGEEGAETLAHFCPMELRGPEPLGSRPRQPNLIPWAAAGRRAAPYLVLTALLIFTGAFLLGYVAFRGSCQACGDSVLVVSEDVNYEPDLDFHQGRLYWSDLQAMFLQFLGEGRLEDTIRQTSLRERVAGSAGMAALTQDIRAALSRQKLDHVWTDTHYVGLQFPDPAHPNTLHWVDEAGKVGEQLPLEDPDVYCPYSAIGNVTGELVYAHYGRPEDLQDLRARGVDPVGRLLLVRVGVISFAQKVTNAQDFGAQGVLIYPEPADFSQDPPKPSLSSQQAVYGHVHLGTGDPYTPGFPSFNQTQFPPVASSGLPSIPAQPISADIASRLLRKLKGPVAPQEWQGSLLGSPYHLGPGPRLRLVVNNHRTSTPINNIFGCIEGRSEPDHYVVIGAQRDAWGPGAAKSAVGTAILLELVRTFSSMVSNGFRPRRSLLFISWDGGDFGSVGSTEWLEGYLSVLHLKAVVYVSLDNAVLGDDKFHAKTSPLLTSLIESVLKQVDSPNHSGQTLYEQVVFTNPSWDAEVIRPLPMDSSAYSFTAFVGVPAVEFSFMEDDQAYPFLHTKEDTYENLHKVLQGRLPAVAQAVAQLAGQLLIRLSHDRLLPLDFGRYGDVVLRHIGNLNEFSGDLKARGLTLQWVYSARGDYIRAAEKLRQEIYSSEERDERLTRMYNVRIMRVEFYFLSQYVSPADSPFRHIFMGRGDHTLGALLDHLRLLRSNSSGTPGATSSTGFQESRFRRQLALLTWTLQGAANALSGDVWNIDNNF
inactive: [2] -0.012 | [3] 0.012 | [4] -0.074 | [5] 0.006 | [6] -0.026 | [7] -0.019 | [8] 0.054 | [9] 0.025 | [10] 0.041
active: [1] -0.226

SMAD9 (UniProt O15198)
Sequence of UniProt O15198 (O15198 whole entry, looked up): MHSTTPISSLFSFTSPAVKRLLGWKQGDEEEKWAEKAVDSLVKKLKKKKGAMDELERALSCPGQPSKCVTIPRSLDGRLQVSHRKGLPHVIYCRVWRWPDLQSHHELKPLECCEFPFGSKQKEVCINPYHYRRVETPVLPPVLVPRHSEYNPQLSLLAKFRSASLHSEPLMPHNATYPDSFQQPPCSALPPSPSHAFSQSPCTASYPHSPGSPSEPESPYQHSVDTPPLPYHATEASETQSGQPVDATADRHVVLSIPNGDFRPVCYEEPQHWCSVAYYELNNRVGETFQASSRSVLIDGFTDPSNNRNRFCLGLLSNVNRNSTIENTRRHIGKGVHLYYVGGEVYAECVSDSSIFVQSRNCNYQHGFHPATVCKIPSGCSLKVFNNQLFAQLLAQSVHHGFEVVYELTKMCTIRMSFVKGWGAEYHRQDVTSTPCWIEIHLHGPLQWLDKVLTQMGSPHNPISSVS
inactive: [1] -0.102 | [2] -0.226 | [3] -0.113 | [4] 0.004 | [5] -0.077 | [6] -0.114 | [7] 0.058 | [8] 0.015 | [9] -0.069 | [10] -0.067

STX17 (UniProt P56962)
Sequence of UniProt P56962 (P56962 whole entry, looked up): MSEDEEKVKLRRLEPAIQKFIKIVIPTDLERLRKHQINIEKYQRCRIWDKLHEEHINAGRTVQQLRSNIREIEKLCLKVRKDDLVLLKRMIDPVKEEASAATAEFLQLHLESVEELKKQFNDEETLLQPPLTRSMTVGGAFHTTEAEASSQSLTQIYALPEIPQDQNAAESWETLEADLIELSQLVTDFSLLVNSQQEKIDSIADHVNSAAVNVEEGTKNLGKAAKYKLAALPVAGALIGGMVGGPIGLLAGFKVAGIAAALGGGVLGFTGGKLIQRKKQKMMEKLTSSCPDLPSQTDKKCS
inactive: [1] -0.049 | [2] -0.028 | [3] 0.028 | [4] -0.057 | [5] -0.027 | [6] -0.051 | [7] 0.071 | [8] 0.002 | [9] -0.012 | [10] 0.074

SUGP1 (UniProt Q8IWZ8)
Sequence of UniProt Q8IWZ8 (Q8IWZ8 whole entry, looked up): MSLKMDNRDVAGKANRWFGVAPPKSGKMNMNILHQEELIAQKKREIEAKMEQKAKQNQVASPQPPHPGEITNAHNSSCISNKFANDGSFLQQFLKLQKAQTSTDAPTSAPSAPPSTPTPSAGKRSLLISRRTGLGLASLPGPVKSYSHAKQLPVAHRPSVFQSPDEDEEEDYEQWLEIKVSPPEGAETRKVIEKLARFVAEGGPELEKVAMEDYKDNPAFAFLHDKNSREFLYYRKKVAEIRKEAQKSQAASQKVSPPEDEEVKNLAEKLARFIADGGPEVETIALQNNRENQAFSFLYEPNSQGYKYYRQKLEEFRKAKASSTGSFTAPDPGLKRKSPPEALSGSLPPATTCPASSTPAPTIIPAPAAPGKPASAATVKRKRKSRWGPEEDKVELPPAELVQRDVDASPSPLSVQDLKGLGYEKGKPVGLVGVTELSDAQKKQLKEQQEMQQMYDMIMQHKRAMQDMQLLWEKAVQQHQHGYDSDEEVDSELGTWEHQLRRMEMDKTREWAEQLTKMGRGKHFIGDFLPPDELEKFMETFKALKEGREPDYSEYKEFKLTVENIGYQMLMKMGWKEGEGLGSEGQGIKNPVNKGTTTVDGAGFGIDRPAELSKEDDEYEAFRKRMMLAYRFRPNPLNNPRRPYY
inactive: [1] -0.033 | [2] 0.012 | [3] -0.019 | [4] -0.058 | [5] -0.139 | [6] -0.043 | [7] 0.08 | [8] -0.012 | [9] -0.007 | [10] 0.063

SNX9 (UniProt Q9Y5X1)
inactive: [1] -0.015 | [2] 0.03 | [3] -0.06 | [4] -0.064 | [5] -0.131 | [6] 0.006 | [7] -0.023 | [8] -0.008 | [9] -0.013 | [10] 0.009

SUN2 (UniProt Q9UH99)
Sequence of UniProt Q9UH99 (Q9UH99 whole entry, looked up): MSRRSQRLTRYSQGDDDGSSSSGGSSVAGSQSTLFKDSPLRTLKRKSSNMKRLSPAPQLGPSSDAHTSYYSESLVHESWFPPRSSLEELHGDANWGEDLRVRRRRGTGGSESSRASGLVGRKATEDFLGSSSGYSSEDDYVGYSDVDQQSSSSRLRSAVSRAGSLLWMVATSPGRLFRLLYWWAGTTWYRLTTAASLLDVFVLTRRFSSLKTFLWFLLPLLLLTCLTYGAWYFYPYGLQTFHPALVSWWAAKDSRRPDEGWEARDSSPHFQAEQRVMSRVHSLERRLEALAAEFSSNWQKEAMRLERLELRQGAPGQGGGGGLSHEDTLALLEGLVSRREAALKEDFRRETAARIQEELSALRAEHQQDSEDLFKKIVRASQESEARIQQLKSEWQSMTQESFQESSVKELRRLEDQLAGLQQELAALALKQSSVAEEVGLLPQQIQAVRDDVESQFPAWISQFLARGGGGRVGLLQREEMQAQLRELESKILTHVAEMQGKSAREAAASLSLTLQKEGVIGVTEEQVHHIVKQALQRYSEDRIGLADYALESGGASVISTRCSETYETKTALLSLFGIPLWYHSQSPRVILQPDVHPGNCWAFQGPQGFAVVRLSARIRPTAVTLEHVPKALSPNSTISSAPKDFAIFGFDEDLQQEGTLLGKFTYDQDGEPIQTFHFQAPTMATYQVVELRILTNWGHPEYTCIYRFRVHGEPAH
inactive: [1] -0.04 | [2] 0.016 | [3] -0.007 | [4] -0.036 | [5] 0.004 | [6] -0.071 | [7] -0.052 | [8] -0.008 | [9] 0.013 | [10] -0.064

STK25 (UniProt O00506)
Sequence of UniProt O00506 (O00506 whole entry, looked up): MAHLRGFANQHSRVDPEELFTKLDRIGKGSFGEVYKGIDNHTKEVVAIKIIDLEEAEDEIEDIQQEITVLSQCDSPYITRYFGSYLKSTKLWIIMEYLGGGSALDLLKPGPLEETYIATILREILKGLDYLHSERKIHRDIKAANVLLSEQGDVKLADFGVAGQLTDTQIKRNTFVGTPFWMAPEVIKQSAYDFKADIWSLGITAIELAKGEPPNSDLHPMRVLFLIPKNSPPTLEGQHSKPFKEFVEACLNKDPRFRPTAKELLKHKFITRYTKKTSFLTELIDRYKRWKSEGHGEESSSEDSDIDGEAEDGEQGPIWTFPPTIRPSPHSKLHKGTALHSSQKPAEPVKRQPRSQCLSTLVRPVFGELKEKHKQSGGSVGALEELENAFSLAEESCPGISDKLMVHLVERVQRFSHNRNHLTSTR
inactive: [1] -0.015 | [2] -0.055 | [3] -0.083 | [5] -0.133 | [6] -0.033 | [7] 0.008 | [8] 0.007 | [9] 0.042 | [10] -0.013
active: [4] 0.257

TM9SF2 (UniProt Q99805)
Sequence of UniProt Q99805 (Q99805 whole entry, looked up): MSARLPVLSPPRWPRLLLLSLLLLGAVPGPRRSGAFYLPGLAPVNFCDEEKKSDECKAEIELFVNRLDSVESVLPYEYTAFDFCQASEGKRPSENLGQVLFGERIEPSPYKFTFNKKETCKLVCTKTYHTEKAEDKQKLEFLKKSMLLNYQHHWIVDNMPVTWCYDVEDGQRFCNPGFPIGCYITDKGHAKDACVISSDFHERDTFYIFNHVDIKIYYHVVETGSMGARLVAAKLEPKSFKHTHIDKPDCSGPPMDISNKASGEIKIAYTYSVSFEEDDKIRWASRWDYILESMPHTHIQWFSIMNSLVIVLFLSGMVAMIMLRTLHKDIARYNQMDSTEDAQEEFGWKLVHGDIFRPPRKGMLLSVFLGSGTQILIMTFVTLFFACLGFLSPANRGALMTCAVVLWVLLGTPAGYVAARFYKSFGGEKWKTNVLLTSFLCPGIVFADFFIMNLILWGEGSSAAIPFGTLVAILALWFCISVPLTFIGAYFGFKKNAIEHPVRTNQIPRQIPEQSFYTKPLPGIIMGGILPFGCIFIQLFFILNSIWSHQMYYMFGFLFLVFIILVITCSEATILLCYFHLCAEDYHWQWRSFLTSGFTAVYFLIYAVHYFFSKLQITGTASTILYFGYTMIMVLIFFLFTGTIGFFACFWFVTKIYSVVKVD
inactive: [1] -0.056 | [2] 0.008 | [3] 0.025 | [4] -0.072 | [5] -0.013 | [6] 0.041 | [7] 0.023 | [8] 0.036 | [9] 0.009 | [10] -0.006
